PubChem BioAssay (NCI)
The panel holds about 83,000 compounds, 20% with a hit somewhere; the sample as a whole holds those more often.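 Step 1: grow cells in 96-well plates. Step 2: add test compound at a single concentration. Step 3: incubate 48 h. Step 4: record percent growth.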 The source made the active and inactive calls. The calls were made as follows: active = growth percent below 10; inactive = the rest.

Tests used:
Assay in all cases: NCI-60 one-dose screen, 48 h (100 = growth as untreated, 0 = no growth, -100 = all killed)
Settings in all cases: 10 µM unless noted
SR leukemia = tested on: SR leukemia
RPMI-8226 leukemia = tested on: RPMI-8226 leukemia
OVCAR-8 ovarian = tested on: OVCAR-8 ovarian
OVCAR-5 ovarian = tested on: OVCAR-5 ovarian
OVCAR-4 ovarian = tested on: OVCAR-4 ovarian
SK-OV-3 ovarian = tested on: SK-OV-3 ovarian
IGROV1 ovarian = tested on: IGROV1 ovarian
OVCAR-3 ovarian = tested on: OVCAR-3 ovarian
HS 578T breast = tested on: HS 578T breast
NCI/ADR-RES ovarian = tested on: NCI/ADR-RES ovarian
T-47D breast = tested on: T-47D breast
BT-549 breast = tested on: BT-549 breast
MDA-MB-435 melanoma = tested on: MDA-MB-435 melanoma
MCF7 breast = tested on: MCF7 breast
HCT-116 colon = tested on: HCT-116 colon
HCC-2998 colon = tested on: HCC-2998 colon
KM12 colon = tested on: KM12 colon
SW-620 colon = tested on: SW-620 colon

Measured: growth

NC(=O)[C@@H]1Cc2ccccc2CN1C(=O)c1ccc2c(c1)Cc1ccccc1-2
inactive: SR leukemia 92.6% | RPMI-8226 leukemia 60.1% | OVCAR-8 ovarian 75.1% | OVCAR-5 ovarian 98.8% | OVCAR-4 ovarian 84.9% | SK-OV-3 ovarian 108% | IGROV1 ovarian 90.2% | OVCAR-3 ovarian 85.7% | HS 578T breast 93.8% | NCI/ADR-RES ovarian 62.8% | T-47D breast 57.2% | BT-549 breast 63.1% | MDA-MB-435 melanoma 77.7% | MCF7 breast 70.8% | HCT-116 colon 81.1% | HCC-2998 colon 98.9% | KM12 colon 88.6%

O=C(CN1C(=O)c2ccccc2S1(=O)=O)Nc1nc(-c2cc3ccccc3oc2=O)cs1
inactive: SR leukemia 109% | RPMI-8226 leukemia 108% | OVCAR-8 ovarian 101% | OVCAR-5 ovarian 106% | OVCAR-4 ovarian 110% | SK-OV-3 ovarian 106% | IGROV1 ovarian 99.1% | OVCAR-3 ovarian 113% | HS 578T breast 96.6% | NCI/ADR-RES ovarian 103% | T-47D breast 98.7% | BT-549 breast 105% | MDA-MB-435 melanoma 104% | MCF7 breast 96.6% | HCT-116 colon 104% | HCC-2998 colon 102% | KM12 colon 101%

N#CC1=C(N)Oc2c(ccc3cccnc23)C1c1ccccc1 (stereo not drawn)
active: OVCAR-3 ovarian -6.82% | NCI/ADR-RES ovarian -11.2% | MDA-MB-435 melanoma -47.4%
inactive: SR leukemia 35.2% | RPMI-8226 leukemia 11.6% | OVCAR-8 ovarian 45.2% | OVCAR-4 ovarian 44.9% | SK-OV-3 ovarian 58.3% | IGROV1 ovarian 42.4% | HS 578T breast 35.6% | T-47D breast 50.4% | BT-549 breast 51.8% | SW-620 colon 29% | MCF7 breast 24.6% | HCC-2998 colon 50.4% | KM12 colon 25.2%

Nc1c(C(=O)c2ccc(Cl)cc2)sc(Nc2ccccc2)c1-c1nc2ccccc2s1
inactive: SR leukemia 33.2% | RPMI-8226 leukemia 28.3% | OVCAR-8 ovarian 23% | OVCAR-5 ovarian 46.4% | IGROV1 ovarian 29.1% | NCI/ADR-RES ovarian 18.8% | T-47D breast 11.8% | BT-549 breast 55.2% | MDA-MB-435 melanoma 16.7% | SW-620 colon 39.3% | MCF7 breast 43.9% | HCT-116 colon 13.9% | KM12 colon 16.1%
active: OVCAR-4 ovarian -9.61% | SK-OV-3 ovarian -0.592% | OVCAR-3 ovarian 4.1%

N#C/C(Sc1nc2sc3c(c2c(=O)n1Cc1ccccc1)CCCC3)=C1/SC=C(c2ccc(Cl)cc2)N1c1ccccc1
inactive: SR leukemia 25.4% | RPMI-8226 leukemia 68.3% | OVCAR-8 ovarian 61.6% | OVCAR-4 ovarian 93.5% | SK-OV-3 ovarian 88.6% | IGROV1 ovarian 38.2% | OVCAR-3 ovarian 112% | HS 578T breast 75.2% | NCI/ADR-RES ovarian 83.5% | T-47D breast 91.5% | BT-549 breast 101% | MDA-MB-435 melanoma 109% | SW-620 colon 89.9% | MCF7 breast 82.5% | HCT-116 colon 83.5% | HCC-2998 colon 87.2% | KM12 colon 95.8%

COc1cc(NC(=O)c2cncnc2Nc2ccc3c(ccn3Cc3cccc(F)c3)c2)cc(OC)c1
active: MDA-MB-435 melanoma -4.76%
inactive: SR leukemia 19.7% | RPMI-8226 leukemia 63.5% | OVCAR-8 ovarian 65.8% | OVCAR-4 ovarian 95.1% | SK-OV-3 ovarian 67% | IGROV1 ovarian 50.8% | OVCAR-3 ovarian 23% | HS 578T breast 51% | NCI/ADR-RES ovarian 42.1% | T-47D breast 70.9% | BT-549 breast 68.1% | SW-620 colon 29.6% | MCF7 breast 28.2% | HCT-116 colon 44.5% | HCC-2998 colon 72.9% | KM12 colon 34.8%

Cc1ccc2nc(/C=C/c3ccc(N(C)C)cc3)cc(C)c2c1
inactive: SR leukemia 22.1% | RPMI-8226 leukemia 34.1% | OVCAR-8 ovarian 41.4% | OVCAR-4 ovarian 85.5% | SK-OV-3 ovarian 31.4% | IGROV1 ovarian 49% | HS 578T breast 34.9% | NCI/ADR-RES ovarian 25.2% | T-47D breast 34.7% | BT-549 breast 32.3% | SW-620 colon 10.9% | MCF7 breast 10.1% | HCT-116 colon 22.8% | KM12 colon 21.5%
active: OVCAR-3 ovarian -2.23% | MDA-MB-435 melanoma -5.17%

CC(C)(C)n1cc(-c2ccnc(NCCNS(=O)(=O)c3ccc(C(F)(F)F)cc3)c2)c(-c2ccccc2)n1
inactive: SR leukemia 35.9% | RPMI-8226 leukemia 81.1% | OVCAR-8 ovarian 89.2% | OVCAR-4 ovarian 84.8% | SK-OV-3 ovarian 97.8% | IGROV1 ovarian 97.3% | OVCAR-3 ovarian 94.5% | HS 578T breast 99.6% | NCI/ADR-RES ovarian 91.5% | T-47D breast 62.5% | BT-549 breast 93.7% | MDA-MB-435 melanoma 100% | SW-620 colon 99.2% | MCF7 breast 63% | HCT-116 colon 58.9% | HCC-2998 colon 111% | KM12 colon 96.7%

O=C1CCC(C(=O)N/N=C/c2ccc([N+](=O)[O-])cc2)N1 (stereo not drawn)
inactive: SR leukemia 113% | RPMI-8226 leukemia 100% | OVCAR-8 ovarian 101% | OVCAR-4 ovarian 104% | SK-OV-3 ovarian 105% | IGROV1 ovarian 100% | OVCAR-3 ovarian 105% | HS 578T breast 98.8% | NCI/ADR-RES ovarian 103% | T-47D breast 99.2% | BT-549 breast 106% | MDA-MB-435 melanoma 102% | SW-620 colon 105% | MCF7 breast 94.8% | HCT-116 colon 105% | HCC-2998 colon 95.3% | KM12 colon 105%

CC1(C)CC[C@]2(CO)CC[C@]3(C)C(=CC[C@@H]4[C@@]5(C)CCNCC(C)(C)[C@@H]5CC[C@]43C)[C@@H]2C1
inactive: OVCAR-8 ovarian 87.4% | OVCAR-4 ovarian 81% | SK-OV-3 ovarian 95.4% | IGROV1 ovarian 95% | OVCAR-3 ovarian 89.5% | HS 578T breast 96.7% | NCI/ADR-RES ovarian 91.9% | T-47D breast 56.3% | BT-549 breast 90.1% | MDA-MB-435 melanoma 41.6% | SW-620 colon 21% | MCF7 breast 38.6% | HCT-116 colon 55.5% | KM12 colon 34.7%
active: SR leukemia -24.3% | RPMI-8226 leukemia -26.1% | HCC-2998 colon -60.8%

Nc1n[nH]c2cccc(C#Cc3cccc(C(=O)Nc4ccc(Cl)c(C(F)(F)F)c4)c3)c12
inactive: SR leukemia 56% | RPMI-8226 leukemia 53.1% | OVCAR-8 ovarian 65.8% | OVCAR-5 ovarian 43.4% | OVCAR-4 ovarian 56.2% | SK-OV-3 ovarian 106% | IGROV1 ovarian 35.8% | OVCAR-3 ovarian 81.6% | NCI/ADR-RES ovarian 62.2% | T-47D breast 33.5% | BT-549 breast 78.3% | MDA-MB-435 melanoma 42.8% | SW-620 colon 61.8% | MCF7 breast 50.2% | HCT-116 colon 28.5% | KM12 colon 59.4%

COC(=O)c1c(C(=O)OC)c2ccc3c4ncccc4ccc3n2c1C(=O)c1ccc(C)cc1
inactive: SR leukemia 75.8% | RPMI-8226 leukemia 84.1% | OVCAR-8 ovarian 82.7% | OVCAR-4 ovarian 90.9% | SK-OV-3 ovarian 87.8% | IGROV1 ovarian 94.4% | OVCAR-3 ovarian 102% | HS 578T breast 96.3% | NCI/ADR-RES ovarian 92.7% | T-47D breast 54.4% | BT-549 breast 88.1% | MDA-MB-435 melanoma 102% | SW-620 colon 98.8% | MCF7 breast 86.2% | HCT-116 colon 95.6% | HCC-2998 colon 107% | KM12 colon 97%

O=C(CNc1ncco1)Nc1ccc(S(=O)(=O)c2ccc(NC(=O)CNc3ncco3)cc2)cc1
active: SR leukemia -0.678% | OVCAR-8 ovarian -80.7% | IGROV1 ovarian -10.3% | HS 578T breast -4.97% | NCI/ADR-RES ovarian -12.5% | MDA-MB-435 melanoma 3.01% | SW-620 colon -82%
inactive: RPMI-8226 leukemia 11.2% | OVCAR-4 ovarian 17.5% | SK-OV-3 ovarian 76.1% | OVCAR-3 ovarian 104% | T-47D breast 29.3% | BT-549 breast 43.9% | MCF7 breast 18.9% | HCC-2998 colon 76.4% | KM12 colon 94.8%

O=C(CSc1nnc(-c2cc(-c3ccc(Cl)cc3)nc3ccccc23)n1-c1ccccc1)Nc1ccc(Cl)cc1
inactive: SR leukemia 78.6% | RPMI-8226 leukemia 102% | OVCAR-8 ovarian 98.3% | OVCAR-5 ovarian 102% | OVCAR-4 ovarian 108% | SK-OV-3 ovarian 94.6% | IGROV1 ovarian 97.8% | OVCAR-3 ovarian 106% | NCI/ADR-RES ovarian 99.4% | T-47D breast 96.5% | BT-549 breast 110% | MDA-MB-435 melanoma 102% | SW-620 colon 106% | MCF7 breast 88.3% | HCT-116 colon 86.3% | KM12 colon 102%

CSc1nc(CC(C)C)c(C#N)c(=O)n1C
inactive: SR leukemia 47.4% | RPMI-8226 leukemia 64.5% | OVCAR-8 ovarian 77.1% | OVCAR-4 ovarian 52.4% | SK-OV-3 ovarian 87.7% | IGROV1 ovarian 71.8% | OVCAR-3 ovarian 61.3% | HS 578T breast 58.4% | NCI/ADR-RES ovarian 72.5% | T-47D breast 33.4% | BT-549 breast 58.8% | MDA-MB-435 melanoma 65.8% | SW-620 colon 63.1% | MCF7 breast 38.7% | HCT-116 colon 60.4% | HCC-2998 colon 79.4% | KM12 colon 86.5%

O=[N+]([O-])c1ccc(N/N=C\c2cc(Cl)ccc2O)nc1
inactive: SR leukemia 10.6% | RPMI-8226 leukemia 40.8% | OVCAR-8 ovarian 32.9% | OVCAR-4 ovarian 36.1% | SK-OV-3 ovarian 46.6% | IGROV1 ovarian 30.4% | OVCAR-3 ovarian 48.5% | HS 578T breast 64.2% | NCI/ADR-RES ovarian 17.4% | T-47D breast 25.4% | BT-549 breast 42.4% | MDA-MB-435 melanoma 48.7% | SW-620 colon 32.4% | MCF7 breast 16% | HCT-116 colon 16.7% | HCC-2998 colon 42% | KM12 colon 29%

C#CCOc1ccc(C2=NN(C)C3N=C(Cl)c4ncn(C)c4N23)cc1OCC#C (stereo not drawn)
inactive: SR leukemia 91% | RPMI-8226 leukemia 92.4% | OVCAR-8 ovarian 93.1% | OVCAR-4 ovarian 102% | SK-OV-3 ovarian 101% | IGROV1 ovarian 102% | OVCAR-3 ovarian 118% | HS 578T breast 99.9% | NCI/ADR-RES ovarian 88.4% | T-47D breast 77.4% | BT-549 breast 99.6% | MDA-MB-435 melanoma 108% | SW-620 colon 93.6% | MCF7 breast 98.5% | HCT-116 colon 93.3% | HCC-2998 colon 104% | KM12 colon 102%
